Where “and” joins values, the source holds several entries; their conditions need not be identical. Equal entries are not always repeated. The campaign covered roughly 300,000 compounds. About 480 (0.16%) were called active.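 How the source made its calls: active means inhibition over 29.93%, a cutoff 3 SD above the screen mean, later confirmed by dose response; inconclusive means inhibition over 29.93% but no dose response follow-up; inactive means inhibition at most 29.93% or unconfirmed.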 The list is a sample of the results. Results with a measured potency or affinity are listed apart.
assay: PhoP-dependent GFP reporter repression – Salmonella Typhimurium, primary screen (AID 1863);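 further: 0% = low Mg2+ inducing control and 100% = high Mg2+ repressing control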; details: S. Typhimurium PhoP-regulated promoter GFP reporter, 4 h; at 50 µM; active compounds read high

inhibition, inactive:
CC(NC(=O)COc1ccc(Oc2ccccc2)cc1)C(=O)O (stereo unspecified) -6.64%, CC(=O)c1cccc(NC(=O)Nc2ccccc2)c1 4.67%, COc1ccc(C(NC(C)=O)c2cc(Cl)c3cccnc3c2O)cc1OC (stereo unspecified) 3%, Oc1c(C(c2ccc(Cl)cc2)N2CCCC2)cc(Cl)c2cccnc12 (stereo unspecified) 4.49%, CN1CCN(C(c2ccc(C(F)(F)F)cc2)c2ccc3cccnc3c2O)CC1 (stereo unspecified) 0.72%, O=C(NC(c1ccc(Cl)cc1)c1cc(Cl)c2cccnc2c1O)c1cccnc1 (stereo unspecified) 6.03%, CN1CCN(C(c2cccnc2)c2ccc3cccnc3c2O)CC1 (stereo unspecified) -7.68%, CCC(=O)NC(c1ccc(OC)cc1)c1cc(Cl)c2cccnc2c1O (stereo unspecified) 2.08%, CCOC(=O)N1CCN(S(=O)(=O)c2cccc3cccnc23)CC1 -11%, OCCN1CCN(C(c2cccs2)c2ccc3cccnc3c2O)CC1 (stereo unspecified) -47.6%, CCC(c1nnnn1C(C)(C)CC)N(CCCN1CCOCC1)Cc1cc2cccc(C)c2[nH]c1=O (stereo unspecified) 1.45%, CCn1nc(C)c(/C=N/NC(=O)Cn2nc(C)cc2C)c1C -4.2%, CCCCNC(=O)c1cc(-c2ccc(OC)c(OC)c2)on1 3.01%, Cc1c(C#N)c(N)nc2c3c(sc12)NC(=O)CC3c1ccccc1 (stereo unspecified) -5.65%, COc1cccc(NC(=O)c2cc([N+](=O)[O-])ccc2NCc2cccnc2)c1 -4.37%, CCOC(=O)c1cn(CC(=O)Nc2cccc(F)c2)nn1 -11.4%, O=C(Cn1c(C(=O)O)cc2ccccc21)c1ccccc1 -2.79%, Cc1ccc(N2C(=O)N(CC(=O)N3CCOCC3)C(=O)C2C)cc1 (stereo unspecified) 2.04%, COC(C(=O)Nc1ccnn1C1CCN(C(=O)c2ccc(C)cc2)CC1)c1ccccc1 (stereo unspecified) 5.45%, O=S1(=O)CCOC[C@H](CC2CCCCC2)N1Cc1cccc(C(F)(F)F)c1 9.84%, CC(=O)NC(c1ccc(C)cc1)c1cc(Cl)c2cccnc2c1O (stereo unspecified) -1.88%, CC(=O)NC(c1ccccc1)c1cc(Cl)c2cccnc2c1O (stereo unspecified) 18.9%, CCOc1ccc(C(Nc2cccnc2)c2cc(Cl)c3cccnc3c2O)cc1 (stereo unspecified) 3.11%, Oc1c(C(c2ccccn2)N2CCC(Cc3ccccc3)CC2)cc(Cl)c2cccnc12 (stereo unspecified) -3.77%, COc1ccc(C(NC(C)=O)c2cc(Cl)c3cccnc3c2O)cc1 (stereo unspecified) 5.56%, O=C(NC(c1ccccc1)c1cc(Cl)c2cccnc2c1O)c1cccnc1 (stereo unspecified) -10.8%, CCC(=O)NC(c1cccs1)c1cc(Cl)c2cccnc2c1O (stereo unspecified) 14.8%, CCCc1cc(=O)[nH]c(SCC(=O)Nc2ccc(Br)cc2)n1 -7.86%, CC1CCN(S(=O)(=O)c2ccc3c(c2)c(=O)c(C(=O)NCc2ccccc2Cl)cn3C)CC1 5.92%, O=C(/C=C/c1ccccc1Cl)c1ccc[nH]1 11.1%, Cc1cccc(/C=C/C(=O)c2cc(Br)ccc(=O)c2O)c1 23.4%, O=C(/C=C/c1ccccc1Cl)c1ccc(O)cc1 2.4%, Cc1ccc(/C=C/C(=O)c2ccccc(=O)c2O)c(C)c1 7.66%, O=C(/C=C/c1ccc(O)c(O)c1)c1ccccc1O -12%, Cc1ccc2occ(/C=C/C(=O)c3ccccc3O)c(=O)c2c1 1.62%, C=CCNC(=O)CSc1nnc(-c2ccccn2)n1Cc1ccccc1 7.3%, CCOC(=O)c1ccc(NC(=O)c2ccccc2N(C)S(=O)(=O)c2ccccc2)cc1 1.33%, Cc1ncc(CSCC(=O)Nc2cc(C(F)(F)F)ccc2Cl)c(CO)c1O 3.52%, C=C1CCC(OC(C)=O)C2(C)CCC3C(C)C(=O)OC3C12O (stereo unspecified) 5.69%, CC[N+](C)(C)CCN(Cc1ccc(Cl)cc1)c1ccccn1 1.17%, COc1ccc(CN(CCN(C)C)c2ccccn2)cc1 5.26% and 0.005%, Cc1cccc(CCNC(=O)CN(C)S(=O)(=O)c2ccc3c(c2)c(=O)n(C)c(=O)n3C)c1 10.3%, Cc1ccc(N2C(=O)N(Cc3ccccc3C)c3ccccc3S2(=O)=O)cc1 3.76%, O=C(N/N=C/c1ccc(O)c2ncccc12)c1cccc(Br)c1 -1.53%, Oc1ccc(F)c2cccnc12 -2.12%, Cc1ccc(N=Nc2ccc(O)c3ncccc23)cc1 0.67%, Cc1ccccc1N=Nc1ccc(O)c2ncccc12 -2.25%, CN(c1ccc(C(=O)Nc2ccccc2C(=O)N2CCCC2)cc1)S(C)(=O)=O 1.89%, CCn1c(C(=O)O)c(CC(=O)Nc2ccccc2OC)c2ccccc21 -3.77%, CCC/C=C1/CCCOC(C(=O)NCc2ccccn2)(C(F)(F)F)C1 (stereo unspecified) 4.57%, COC(=O)c1ccccc1NC(=O)Nc1ncccc1C 8.31%, C=CCn1c(-c2sc3nc(C)cc(C)c3c2N)n[nH]c1=S 1.92%, CN(Cc1ccccc1)S(=O)(=O)c1ccc(Cl)c(C(=O)NCCc2ccccn2)c1 -2.89%, Cc1ccc(S(=O)(=O)NC(=O)NCc2ccc(F)cc2)cc1 -2.51%, COc1ccc(-c2nnc(SCC(=O)NC(=O)NCc3ccccc3)o2)cc1 2.48%, CCCc1cc(=O)oc2cc(C)cc(OCC(=O)NCCCN3CCCC3=O)c12 -4.85%, Cn1nnnc1SCc1nc2ccccc2s1 -6.44%, COc1c(C(=O)Nc2ccc(CN3CCOCC3)cc2)cc2ccccc2c1Br 2.69%, C[C@H]1[C@H](NC(=O)C(=NOC(C)(C)C(=O)O)c2csc(N)n2)C(=O)N1S(=O)(=O)O -6.02%, CN(C)CCn1nnnc1SCC1=C(C(=O)O)N2C(=O)[C@@H](NC(=O)Cc3csc(N)n3)[C@H]2SC1 2.16%, C=CC1=C(C(=O)O)N2C(=O)C(NC(=O)Cc3ccccc3)C2SC1 (stereo unspecified) -2.7%, CC1=C(C(=O)O)N2C(=O)C(NC(=O)c3ccn(C)n3)C2SC1 (stereo unspecified) 5.21%, COC(c1ccccc1)(c1ccccc1)C(Oc1nccc(C)n1)C(=O)O (stereo unspecified) -3.3%, COc1cccc(C(=O)Nc2cnc(NC(=O)c3ccco3)cc2C)c1 12.2%, C=CCN=C(NC#N)SCC(=O)c1cccc(OC)c1 -4.71%, O=C(NCCCn1ccnc1)/C(=C\c1ccc(Br)cc1)NC(=O)c1ccccc1F -5.42%, COc1cc(O)c(C(CC(=O)N2CCOCC2)c2cc(OC)c(OC)c(OC)c2)c(OC)c1 (stereo unspecified) -0.44%, CO[C@H]1C=CO[C@@]2(C)Oc3c(C)c(O)c4c(O)c(c(C=NN5CCN(C6CCCC6)CC5)c(O)c4c3C2=O)NC(=O)C(C)=CC=C[C@H](C)[C@H](O)[C@@H](C)[C@@H](O)[C@@H](C)[C@H](OC(C)=O)[C@@H]1C -1.76%, CO[C@H]1C=CO[C@@]2(C)Oc3c(C)c(O)c4c(O)c(c5c(c4c3C2=O)NC2(CCN(CC(C)C)CC2)N=5)=NC(=O)C(C)=CC=C[C@H](C)[C@H](O)[C@@H](C)[C@@H](O)[C@@H](C)[C@H](OC(C)=O)[C@@H]1C -10.1%, COc1ccccc1CNC(=O)C(=O)NCC1OCCN1C(=O)c1cccs1 (stereo unspecified) -7.58%, CCOc1ncccc1C(=O)NCCCSc1ccccc1 4.02%, COc1ccc(Cl)cc1/C=C(\C#N)C(N)=O -5.64%, Cc1ccnc(SCCn2c(N3CCCCC3)nc3c2c(=O)[nH]c(=O)n3C)n1 2.87%, CC(=O)Nc1ccc(S(=O)(=O)NCc2cc(=O)n(C)c(=O)n2C)cc1 1.8%, CCOc1cc(C2/C(=C(/O)c3ccc(OC(C)C)cc3)C(=O)C(=O)N2CCCOC)ccc1O (stereo unspecified) -4.64%, CCc1cc2c3c(c1)/C(=C1/SC(N)=NC1=O)C(=O)N3C(C)(C)C=C2C 2.08%, Cc1cc(C)cc(CN2C(=O)NC3(CCCCCC3)C2=O)c1 -9.68%, CC(NCc1ccccc1O)c1ccccc1 (stereo unspecified) -3.45%, Oc1ccccc1CNCc1ccccc1 4.46%, CN(C)S(=O)(=O)c1cccc(NC(=O)c2ccc(S(=O)(=O)N3CCCC3)cc2)c1 -7.11%, CC(C)OCCCNc1nc2c(-c3ccccc3)nnn2c2ccccc12 -3.07%, COc1cc(NC(=O)Cn2cnc(S(=O)(=O)N3CCC(C)CC3)c2)cc(OC)c1OC -7.04%, CC[C@H]1OC(=O)[C@H](C)[C@@H](O[C@H]2C[C@@](C)(OC)[C@@H](O)[C@H](C)O2)[C@H](C)[C@@H](O[C@@H]2O[C@H](C)C[C@H](N(C)C)[C@H]2O)[C@](C)(O)C[C@@H](C)C(=NOCOCCOC)[C@H](C)[C@@H](O)[C@]1(C)O 2.91%, CC[C@H]1OC(=O)[C@H](C)[C@@H](O[C@H]2C[C@@](C)(OC)[C@@H](O)[C@H](C)O2)[C@H](C)[C@@H](O[C@@H]2O[C@H](C)C[C@H](N(C)C)[C@H]2O)[C@](C)(O)C[C@@H](C)C(=O)[C@H](C)[C@@H](O)[C@]1(C)O 6.93%, CCOC(=O)N/N=C\c1cccc(OC)c1OC/C=C/c1ccccc1 1.25%, COc1ccccc1CN1C[C@@H]2C[C@@H](c3[nH]c4c(C)cccc4c3C)N3CCC[C@@]23C1=O -4.79%
